Screens deposited in PubChem by several laboratories.
Rows were chosen to be rich in hits. Some 3.6% of all compounds tested hit in one or more screens of this group.
Peg3 promoter – Peg3 promoter activity inhibition | AID 588405 | HeLa PEG-Prom luciferase reporter, luminescence, overnight | 360,000 compounds, 1.7% hits | inhibition, % at 20 µM;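 active = inhibition of at least 50% at 20 µM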
LGR2 antag – inhibitors of bursicon-induced Drosophila LGR2 receptor cAMP signaling | HEK293 LGR2, CRE-luciferase, bursicon-stimulated, 4 h | inhibition, % at 9.99 µM | 380,000 compounds, 0.35% hits | AID 720647;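 active = drop in luminescence signal, shown as inhibition above about 50% in the replicate tests, limit read from the data, passing the limit was not always enough; inconclusive = probably only some replicates passing the limit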;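 note: agonist challenge used bursicon conditioned medium at about half maximal strength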
CF NFkB block – cystic fibrosis NF-kB activation inhibition. KKLEB NF-kB-GFP reporter, PAF-induced, GFP fluorescence overnight. inhibition, % at 5 µM. 360,000 compounds, 0.86% hits;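 active = at least 50% inhibition at 5 µM, scaled per plate between neutral and stimulator controls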;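 note: PAF is a Pseudomonas aeruginosa culture filtrate used as stimulus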
Mdm2 MdmX PPI – human Mdm2/MdmX binding inhibition | AID 485346 | inhibition, % at 8 µM | O15151+Q00987 | 330,000 compounds, 3% hits | SaOS-2 split-luciferase Mdm2/MdmX complementation, luminescence;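 active = inhibition of at least 50% at 8 µM in the primary screen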
KKLEB cytotox – CF airway cell cytotoxicity counter-screen; KKLEB CF airway cells viability, ATPlite luminescence, overnight; hits give low values; cells stimulated with P. aeruginosa culture filtrate; activity change (cytotoxicity), % at 5 µM; 360,000 compounds, 0.36% hits; AID 602141;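 active = corrected activity change at or below -50% at 5 µM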
HSP90 refold inh – blocks HSP90-mediated luciferase refolding in reticulocyte lysate; Rabbit reticulocyte lysate, luciferase refolding luminescence, 3 h; inhibition, % at 5.6 µM; 290,000 compounds, 0.91% hits; AID 1789;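 active = inhibition above the screen-wide mean plus 3 SD, computed separately per campaign, cut at about 16% in these data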;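 note: inhibitors lower the luminescence because luciferase stays unfolded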
Mdm2-MdmX conf – confirmation of human Mdm2/MdmX interaction inhibitors; 10,000 compounds, 55% hits; shares compounds with Mdm2 MdmX PPI; inhibition, % at 8 µM; Mdm2-MdmX binding, luminescent assay; in the data active = inhibition above about 40%
FLuc counter – inhibits full-length luciferase, flagging false Mdm2/MdmX hits; inhibition, % at 8 µM; 6,200 compounds, 77% hits; shares compounds with Mdm2 MdmX PPI; SaOS-2 full-length luciferase counterscreen, luminescence;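 active = mean inhibition at 8 µM reaching about 37%, which flags the compound as non-specific, limit read from the data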;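 note: p53-null SaOS-2 cells with luciferase driven by a doxycycline-inducible promoter; compound on cells about two nights before reading with doxycycline added after day one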
Of the large screens only hits and unclear results are named; the others gave an inactive call (follow-up assays come after a bar, where shown); ! = not confirmed by another sample.

CCCCCCOC(=O)c1ccc(N)cc1	none
C[C@H](CO)N1C[C@H](C)[C@H](CN(C)C(=O)Nc2ccc(C(F)(F)F)cc2)Oc2ncc(C#C[C@@H](C)O)cc2C1=O	none (no result: Peg3 promoter, CF NFkB block, Mdm2 MdmX PPI, KKLEB cytotox, HSP90 refold inh)
COc1cccc(NC(=O)NNC(=O)C(C)Oc2ccc3ccccc3c2)c1 (stereo unspecified)	none
O=C(C#Cc1ccccc1)c1ccco1	Peg3 promoter 105, LGR2 antag 50, CF NFkB block 99, Mdm2 MdmX PPI 98, KKLEB cytotox -64 | Mdm2-MdmX conf 68 | FLuc counter 51
CC(C)C(=O)Nc1ccc2c(c1)C(=O)N(C)[C@@H]1CC[C@@H](CC(=O)O)O[C@@H]1CO2	none (no result: Peg3 promoter, CF NFkB block, Mdm2 MdmX PPI, KKLEB cytotox, HSP90 refold inh)
CCOC(=O)c1c(Nc2ccc(Cl)cc2)sc(/C=C2\C=Nc3ccccc32)c1O	Mdm2 MdmX PPI 63.7, KKLEB cytotox -51.1! | Mdm2-MdmX conf inactive
CC(=O)Nc1ccc(Nc2cc(N3CCOCC3)c3nonc3c2[N+](=O)[O-])cc1	none
COc1ccc(CNC(=O)CNC(C)c2ccc(F)cc2)cc1 (stereo unspecified)	none
Cc1ccc(C(=O)Nc2nc(-c3ccccn3)cs2)o1	Mdm2 MdmX PPI 74 | Mdm2-MdmX conf 56 | FLuc counter 40
Cc1noc(C)c1NC(=O)Nc1ccc2c(c1)C(=O)N([C@H](C)CO)C[C@@H](C)[C@@H](CN(C)CC1CCCCC1)OCCCC[C@H](C)O2	none (no result: Peg3 promoter, CF NFkB block, Mdm2 MdmX PPI, KKLEB cytotox, HSP90 refold inh)
COc1ccc2[nH]c(C(=O)N/N=C/c3ccc(OC)c(O)c3)cc2c1	Mdm2 MdmX PPI 56 | Mdm2-MdmX conf 53 | FLuc counter 67
N=C1/C(=C\c2ccc(-c3cccc(Cl)c3)o2)C(=O)N=C2SC=C(c3ccccc3)N12	none (no result: LGR2 antag)
CC(C)N(C(=O)[C@H]1C[C@H](CC(=O)NCCCN(C)C)C(=O)N2CCc3c([nH]c4cc(-c5ccco5)ccc34)[C@]12C)C(C)C	Peg3 promoter 91, Mdm2 MdmX PPI 63 (no result: HSP90 refold inh) | Mdm2-MdmX conf inactive
COc1ccccc1-c1sc2ccccc2c1-c1ccc(OCCN2CCCCC2)cc1	Peg3 promoter 91.3, Mdm2 MdmX PPI 66.6 (no result: LGR2 antag, HSP90 refold inh) | Mdm2-MdmX conf 44.1 | FLuc counter 55.1
CCN(CC)CCn1c(SCC(=O)Nc2cccc(OC)c2)nc2c(sc3ccccc32)c1=O	Mdm2 MdmX PPI 51.5 | Mdm2-MdmX conf inactive
CN(C)S(=O)(=O)c1ccc(C(=O)Nc2nnc(SCC(=O)NCC3CCCO3)s2)cc1 (stereo unspecified)	none
Cc1cccc(S(=O)(=O)N(C)C[C@@H]2OCc3ccccc3-c3c(n(C)c4ccccc34)C(=O)N([C@@H](C)CO)C[C@@H]2C)c1	none (no result: Peg3 promoter, CF NFkB block, Mdm2 MdmX PPI, KKLEB cytotox, HSP90 refold inh)
COc1cc2sc(-c3ccccc3OC)c(-c3ccc(OCCN4CCOCC4)cc3)c2cc1OC	Mdm2 MdmX PPI 60.5 (no result: LGR2 antag, HSP90 refold inh) | Mdm2-MdmX conf inactive
C[C@@H]1CN([C@H](C)CO)C(=O)Cc2cc(NC(=O)Nc3ccc(C(F)(F)F)cc3)ccc2O[C@H]1CN(C)S(C)(=O)=O	none (no result: Peg3 promoter, CF NFkB block, Mdm2 MdmX PPI, KKLEB cytotox, HSP90 refold inh)
CN1CCN(C(=O)C[C@H]2CC[C@@H]3[C@@H](COc4ccc(NC(=O)c5ccc(F)c(F)c5)cc4C(=O)N3C)O2)CC1	none (no result: Peg3 promoter, CF NFkB block, Mdm2 MdmX PPI, KKLEB cytotox, HSP90 refold inh)
Clc1ccc(Cn2ncc3c(N4CCCCC4)ncnc32)cc1	none (no result: LGR2 antag)
COc1ccccc1NC(=O)N(Cc1ccco1)Cc1cc2cc(C)cc(C)c2[nH]c1=O	Mdm2 MdmX PPI 53 (no result: LGR2 antag) | Mdm2-MdmX conf inactive
O=C(CCCN1C(=O)/C(=C/c2cccs2)SC1=S)Nc1ccccc1O	Mdm2 MdmX PPI 54.1 | Mdm2-MdmX conf inactive | FLuc counter 86.9
CC1=[N+](C)c2ccc3ccccc3c2C1(C)C	Mdm2 MdmX PPI 85.6 | Mdm2-MdmX conf 69.2 | FLuc counter inactive
C[C@H]1CN([C@@H](C)CO)C(=O)c2cc(NS(=O)(=O)c3cccs3)ccc2O[C@@H]1CN(C)Cc1ccc(C(=O)O)cc1	none (no result: Peg3 promoter, CF NFkB block, Mdm2 MdmX PPI, KKLEB cytotox, HSP90 refold inh)
C[C@@H]1CCCCO[C@@H](CN(C)C(=O)Nc2ccccc2)[C@H](C)CN([C@H](C)CO)C(=O)c2cc(N(C)C)ccc2O1	none (no result: Peg3 promoter, CF NFkB block, Mdm2 MdmX PPI, KKLEB cytotox, HSP90 refold inh)
C[C@@H]1CCCCO[C@@H](CN(C)C(=O)CCCN(C)C)[C@H](C)CN([C@@H](C)CO)C(=O)c2cc(NS(=O)(=O)c3cn(C)cn3)ccc2O1	none (no result: Peg3 promoter, CF NFkB block, Mdm2 MdmX PPI, KKLEB cytotox, HSP90 refold inh)
